Measured values as given in PubChem BioAssay AID2314 (National Center for Advancing Translational Sciences (NCATS), 2010).
Values joined by “and” are separate entries in the source; they are usually repeats but may differ in a detail not shown here. Equal entries are not always repeated. About 37,000 (12%) of roughly 300,000 compounds were called active. For the sample, actives were picked, then their nearest neighbours and some compounds at random. Unmarked numbers belong to inactive results. No stated cut-off is given here; in the data, active means max response mostly above about 13% (no sharp cut-off); inactive means mostly below about 14%.

test: Cycloheximide Counterscreen for Small Molecule Inhibitors of Shiga Toxin; conditions: cell reporter, cycloheximide protein synthesis inhibition counterscreen; stronger effect = higher value; further: read at 38.3 µM for the half of the compounds with a filed dose; 0% is about no effect

Structure (SMILES) | max response
CN(CC(=O)N1CCN(c2ccccc2)CC1)S(=O)(=O)c1cccs1 | 29% (active)
O=C(Nc1ccc2c(c1)CCC2)c1cccc(S(=O)(=O)Nc2ccccc2Cl)c1 | 8.91%
CNC(=O)c1ccsc1NC(=O)c1ccc(S(=O)(=O)N2CCc3ccccc32)cc1 | -2.6%
CCc1ccc(NC(=O)CCNS(=O)(=O)c2cccs2)cc1 | 21.6% (active)
Cc1ccc(C(=O)OC(C)CN2CCOCC2)cc1 (stereo unspecified) | 16.8%
COc1ccccc1CCNC(=O)c1c(C)nn(CC(C)C)c1Cl | 39% (active)
Cc1cc(N2C(=O)C(O)=C(C(=O)c3ccc(C)o3)C2c2ccc(OCc3ccccc3)cc2)no1 (stereo unspecified) | -0.599%
CNS(=O)(=O)c1cccc(C(=O)NC2CCCc3ccccc32)c1 (stereo unspecified) | -2.97%
Cc1cc(F)ccc1NC(=S)NCCc1ccccc1 | 5.78%
CCn1cc(CN2CCC(C(=O)Nc3cccc(-c4cccc(Cl)c4)c3)CC2)c(C)n1 | -9.71%
CC(=O)c1sc(NC(=O)C2=NN(c3ccccc3)C(=O)CC2)nc1C | -0.878%
Cc1ccc(C(=O)/C=C/c2c(C)nn(-c3ccccc3)c2Cl)cc1 | 37.8% (active)
C=CC(COCc1ccccc1)N(Cc1ccccc1)S(=O)(=O)c1ccccc1Br (stereo unspecified) | -2.35% and 5.45%
CC(C)[C@H](NC(=O)N1CC(=O)Nc2ccccc21)C(=O)N[C@@H](Cc1c[nH]c2ccccc12)C(=O)O | -2.21%
CCCCNC(=O)N(O)C1N(/N=C/c2ccccc2O)C(=S)SC1(C)C (stereo unspecified) | 40.5% (active)
Cc1nc(COc2cccc(Cl)c2)sc1C(=O)/C=C/N(C)C | 40.9% (active)
CCCCCCCC(=O)NC(Nc1ccccc1OC)C(Cl)(Cl)Cl (stereo unspecified) | 1.89%
CCOc1ccc(C(=O)Nc2cccc(SC)c2)cc1 | 43.4% (active)
CC(NC(=S)Nc1ccc(OC(F)F)cc1)c1ccc(F)cc1 (stereo unspecified) | 1.93%
CNC[C@H](CC1CCCCC1)NC[C@H](NCCC1CCCC1)[C@H](C)O | -3.05%
CS(=O)(=O)c1ccc2nc(NC(=O)C3C4C=CC(C4)C3C(=O)O)sc2c1 (stereo unspecified) | 2.94%

Structure (SMILES) | max response
Cc1cccc2cc3c(N)c(C(=O)N4CCCc5ccccc54)sc3nc12 | -2.83%
CCOC(=O)C(C)Oc1cccc2c(=O)n(CC(=O)NCCc3ccc(OC)c(OC)c3)ccc12 (stereo unspecified) | -2.75%
COc1cccc(N(C(=O)c2snc(C(N)=O)c2N)C(C(=O)NCC2CCCO2)c2c[nH]c3ccccc23)c1 (stereo unspecified) | -2.27%
CCCCn1nc(C(=O)N2CCc3ccccc32)c2ccccc2c1=O | 1.07%
CCN1CCC2(CCN(Cc3cn[nH]c3-c3ccc(OC)c(F)c3)C2)C1 (stereo unspecified) | -2.52%
CN1CN(C)c2ccc([N+](=O)[O-])c3cccc1c23 | -0.807%
CCOC(=O)c1ccc(NC(=O)Cn2nnc(-c3ccc(C)cc3)n2)cc1 | -3.53%
O=C(OCC(=O)c1cccs1)C1=COCCO1 | 51.4% (active)
CCC(C)(C)c1ccc(OCC(=O)N(C)C)c(C(C)(C)CC)c1 | -3.16%
O=C(C1CCCO1)N1CCN(C(=S)NC2CC2)CC1 (stereo unspecified) | -1.72%
COCc1nnc(NC(=O)CS(=O)(=O)Cc2ccccc2)s1 | 5.49%
Cc1sc2ncn(CC(=O)NCCCC(=O)N3CCN(c4ccccc4F)CC3)c(=O)c2c1C | -3.83%
CCC(C(=O)OC)n1cnc2c(oc3ccccc32)c1=O (stereo unspecified) | -2.56%
Cc1cccc(N2CCN(C(=O)COCc3cc(-c4ccc5c(c4)OCO5)on3)CC2)c1C | 13.7%
COC(=O)c1c(C)[nH]c(C(=O)/C=C/c2ccc(Cl)cc2)c1C | 30.8% (active)
N#CCSc1nc(-c2ccccc2)nc2ccc(F)cc12 | -2.28%
CCCC(C(=O)NCc1ccco1)N(C(=O)CNS(=O)(=O)c1ccccc1)C1CCCC1 (stereo unspecified) | 2.82%
O=C(O)CCC(=O)Nc1ccc(N2CCOCC2)cc1 | -3.84%
C=CCN(C(=O)Nc1ccc2c(c1)nc(C)n2C)c1ccccc1 | 32.3% (active)
C/C(=N/NC(=O)c1ccncc1)c1ccc2c(c1)OCO2 | 0.639%
Cc1cc(C)nc(-n2nc(C)cc2NC(=O)c2ccc(F)cc2F)n1 | -3.69%

Structure (SMILES) | max response
COCC(=O)N1CCCC(C(=O)c2ccc(C(F)(F)F)cc2)C1 (stereo unspecified) | 2.21%
Cc1noc(C)c1CSCC(=O)N(CCC(C)C)c1c(N)n(Cc2ccccc2)c(=O)[nH]c1=O | -1.36%
CC(C)OCCCNC(=S)N1CCC(C(=O)c2ccc3c(c2)OCCO3)CC1 | -2.67%
Cc1ccc(-n2c(C)cc(/C=C(\C#N)C(=O)NCC3CCCO3)c2C)cc1 (stereo unspecified) | 50.5% (active)
CN(c1ccc2nc3ccccc3c(=O)n2n1)C1CCCCC1 | -12.8%
Cc1ccc(NC(=O)c2ccccn2)cc1S(=O)(=O)N1CCOCC1 | 2.74%
CCCCN1C(=O)/C(=C2/C=CC=CN2C)SC1=S | 18.7% (active)
O=C(O)CCCn1cc(NC(=O)COc2cccc(Cl)c2)cn1 | -1.65%
O=C(CP(=O)(c1ccccc1)c1ccccc1)N1CCOCC1 | -5.81%
Cc1nn(-c2ccccc2)c(C)c1NC(=O)CCl | 17.3%
O=C(CCS(=O)(=O)c1ccccc1)NC1CCCC1 | 49.1% (active)
COc1ccc(C2c3[nH]c4ccccc4c3C[C@H]3C(=O)N(CC(C)C)CC(=O)N23)c(OC)c1 (stereo partly specified) | -3.45%
CS(=O)(=O)N(Cc1ccccc1)c1ccc(C(=O)NN=C2CCCCCC2)cc1 | 0.492%
O=S(=O)(Nc1ccc2nc(-c3ccco3)[nH]c2c1)c1ccccc1 | 33.7% (active)
COc1ccc(CSc2nnnn2-c2ccc(C(=O)O)cc2)cc1 | -3%
Cc1nc(N)nc(SCc2ccc([N+](=O)[O-])cc2)c1N | -1.9%
Cc1ccc(-n2c(C)cc(/C=N\NC(=O)CC(=O)NC(C)C)c2C)cc1 | -4.19%
CCOc1ccc(NC(=O)c2cccc3c2C(=O)N(CC2CCCO2)C3)cc1 (stereo unspecified) | 8.04%
Cc1cc(C(F)F)n2nc(C(=O)Nc3ccc(S(=O)(=O)NC45CC6CC(CC(C6)C4)C5)cc3)nc2n1 | -6.02%
